Data as given in the supplement of paper PMC10849652.
Of roughly 7,900 targets only a part is listed; those with a hit were picked by preference. About 0.6% of all pairs of compound and target were hits. Unmarked numbers belong to inactive results.

Legend:
Assay in all cases: log2 fold change, soluble protein after heating vs DMSO (PISA); higher = thermal stabilisation; K562 cells, 10 uM, 30 min; active = over 0.2 and 3.5 SD of the protein, either way, in both replicates (recomputed)
[1] = compound: C#Cc1cccc(Nc2ncnc3cc(OCCOC)c(OCCOC)cc23)c1 [erlotinib]
Method in brief: (§1)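 Values are thermal stability changes relative to control samples and are taken from duplicates. They are stated as log2 fold changes. Before quantification by TMTpro 16plex LC-MS/MS with equalised channel sums, K562 cells at 2×10^6 cells/mL were treated with 10 μM compound for 30 min, heated in aliquots for 3 min across 48°C-58°C, pooled, extracted in PBS with 0.5% NP-40 at 4°C, and centrifuged at 21,000xg for 90 min to give the soluble supernatant.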

[2] = compound: C/C(=N\NC(=O)C1=CC(=CC=C1)S(=O)(=O)N2CCOCC2)/C3=C(C=CC(=C3)Cl)O
Method in brief: as §1

[3] = compound: C1=CC(=C(C=C1Cl)C2=NC3=NC=CN=C3C(=N2)NC4=CC=NC=C4)F
Method in brief: as §1

[4] = compound: C1=CC(=CC=C1C2=NC3=C(N2)C=C(C=C3)C(=O)N)OC4=CC=C(C=C4)Cl
Method in brief: as §1

[5] = compound: C1=CC2=C(C=CC(=C2)/C=C\3/C(=O)NC(=NCC4=CC=CS4)S3)N=C1
Method in brief: as §1

[6] = compound: C1=CC2=NC=CN=C2C=C1/C=C/3\C(=O)NC(=O)S3
Method in brief: as §1

[7] = compound: C1=CC=C(C=C1)C2=NC(=C(N2)C3=CC=NC=C3)C4=CC(=C(C=C4)Cl)O
Method in brief: as §1

[8] = compound: C1=CC=C2C(=C1)C3=NNC4=CC=CC(=C43)C2=O
Method in brief: as §1

[9] = compound: C1CCN(C1)C(=O)NC2=CC=CC(=C2)NC3=NC=C(C(=N3)NCCC4=CN=CN4)Br
Method in brief: as §1

[10] = compound: C1CN(CCC1(CC2=CC=C(C=C2)Cl)N)C3=NC=NC4=C3C=CN4
Method in brief: as §1

Sequence of UniProt Q9Y5K5 (Q9Y5K5 whole entry, looked up): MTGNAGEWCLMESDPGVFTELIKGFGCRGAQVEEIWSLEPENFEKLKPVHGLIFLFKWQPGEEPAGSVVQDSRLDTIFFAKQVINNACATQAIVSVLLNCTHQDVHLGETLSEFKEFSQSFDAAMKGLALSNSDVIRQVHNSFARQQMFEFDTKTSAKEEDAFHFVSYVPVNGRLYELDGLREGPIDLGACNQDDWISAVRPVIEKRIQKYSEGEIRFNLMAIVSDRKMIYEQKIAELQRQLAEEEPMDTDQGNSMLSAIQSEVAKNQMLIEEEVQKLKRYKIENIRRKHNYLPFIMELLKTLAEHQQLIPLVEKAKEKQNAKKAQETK
Sequence of UniProt O00220 (O00220 whole entry, looked up): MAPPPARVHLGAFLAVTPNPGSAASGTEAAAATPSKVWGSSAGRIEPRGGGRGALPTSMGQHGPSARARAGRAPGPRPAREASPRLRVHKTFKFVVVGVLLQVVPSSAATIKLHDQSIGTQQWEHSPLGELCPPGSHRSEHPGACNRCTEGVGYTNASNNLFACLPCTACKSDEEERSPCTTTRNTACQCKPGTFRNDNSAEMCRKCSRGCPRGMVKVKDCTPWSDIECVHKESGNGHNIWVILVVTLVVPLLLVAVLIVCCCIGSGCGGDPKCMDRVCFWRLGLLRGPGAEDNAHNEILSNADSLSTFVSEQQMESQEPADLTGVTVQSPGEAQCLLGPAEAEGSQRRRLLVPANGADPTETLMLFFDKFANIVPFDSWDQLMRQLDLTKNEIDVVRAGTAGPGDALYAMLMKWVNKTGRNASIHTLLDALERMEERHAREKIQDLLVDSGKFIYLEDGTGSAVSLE
Sequence of UniProt Q9Y4E6 (Q9Y4E6 whole entry, looked up): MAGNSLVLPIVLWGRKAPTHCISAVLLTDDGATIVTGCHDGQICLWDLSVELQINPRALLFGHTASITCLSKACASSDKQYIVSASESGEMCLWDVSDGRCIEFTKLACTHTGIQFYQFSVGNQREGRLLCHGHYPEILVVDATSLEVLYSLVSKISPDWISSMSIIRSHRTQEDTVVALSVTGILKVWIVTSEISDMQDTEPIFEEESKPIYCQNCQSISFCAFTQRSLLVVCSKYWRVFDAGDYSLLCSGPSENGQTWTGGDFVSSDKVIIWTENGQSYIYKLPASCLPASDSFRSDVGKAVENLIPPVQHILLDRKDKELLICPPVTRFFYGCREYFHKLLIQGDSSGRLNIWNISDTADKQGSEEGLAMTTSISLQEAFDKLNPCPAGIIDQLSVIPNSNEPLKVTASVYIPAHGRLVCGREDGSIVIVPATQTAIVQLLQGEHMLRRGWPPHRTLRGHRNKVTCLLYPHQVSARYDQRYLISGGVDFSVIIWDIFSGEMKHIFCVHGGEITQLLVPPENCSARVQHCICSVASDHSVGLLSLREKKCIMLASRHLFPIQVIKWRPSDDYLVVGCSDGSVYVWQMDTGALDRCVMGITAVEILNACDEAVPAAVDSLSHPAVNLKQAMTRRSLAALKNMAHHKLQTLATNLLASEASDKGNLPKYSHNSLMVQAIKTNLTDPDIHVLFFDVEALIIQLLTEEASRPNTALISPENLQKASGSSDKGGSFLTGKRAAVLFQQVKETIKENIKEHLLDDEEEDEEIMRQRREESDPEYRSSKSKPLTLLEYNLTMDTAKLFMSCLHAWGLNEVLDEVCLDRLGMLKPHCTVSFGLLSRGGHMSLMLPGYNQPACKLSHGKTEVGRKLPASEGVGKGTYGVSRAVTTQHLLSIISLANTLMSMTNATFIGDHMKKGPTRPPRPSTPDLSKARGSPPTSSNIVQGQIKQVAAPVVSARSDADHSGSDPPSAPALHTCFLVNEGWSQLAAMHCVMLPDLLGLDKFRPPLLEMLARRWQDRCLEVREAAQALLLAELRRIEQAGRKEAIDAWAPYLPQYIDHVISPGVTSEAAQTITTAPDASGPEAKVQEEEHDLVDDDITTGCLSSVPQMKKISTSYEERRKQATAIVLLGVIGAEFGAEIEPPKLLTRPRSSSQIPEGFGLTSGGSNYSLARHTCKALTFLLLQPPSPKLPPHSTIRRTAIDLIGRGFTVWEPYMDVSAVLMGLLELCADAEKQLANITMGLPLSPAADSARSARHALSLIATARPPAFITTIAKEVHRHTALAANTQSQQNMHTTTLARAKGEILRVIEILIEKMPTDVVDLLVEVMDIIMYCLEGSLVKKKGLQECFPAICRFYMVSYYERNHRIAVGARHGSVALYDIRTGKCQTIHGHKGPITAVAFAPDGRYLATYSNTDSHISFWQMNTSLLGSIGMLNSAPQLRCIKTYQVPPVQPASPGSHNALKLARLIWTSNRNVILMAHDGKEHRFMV
Sequence of UniProt Q9BUB7 (Q9BUB7 whole entry, looked up): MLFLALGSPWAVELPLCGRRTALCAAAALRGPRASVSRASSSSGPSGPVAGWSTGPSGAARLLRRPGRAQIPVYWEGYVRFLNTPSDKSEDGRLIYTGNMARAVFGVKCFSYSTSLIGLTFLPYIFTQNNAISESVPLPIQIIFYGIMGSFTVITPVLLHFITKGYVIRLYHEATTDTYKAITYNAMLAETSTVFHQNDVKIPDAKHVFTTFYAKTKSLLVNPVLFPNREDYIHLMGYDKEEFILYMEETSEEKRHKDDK
Sequence of UniProt Q16763 (Q16763 whole entry, looked up): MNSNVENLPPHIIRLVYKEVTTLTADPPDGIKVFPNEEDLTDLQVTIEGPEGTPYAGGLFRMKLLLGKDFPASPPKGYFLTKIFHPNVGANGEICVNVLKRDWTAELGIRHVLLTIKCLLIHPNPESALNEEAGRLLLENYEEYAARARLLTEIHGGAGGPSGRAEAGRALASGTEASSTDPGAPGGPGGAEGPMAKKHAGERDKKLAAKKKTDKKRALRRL
Sequence of UniProt Q8IZ69 (Q8IZ69 whole entry, looked up): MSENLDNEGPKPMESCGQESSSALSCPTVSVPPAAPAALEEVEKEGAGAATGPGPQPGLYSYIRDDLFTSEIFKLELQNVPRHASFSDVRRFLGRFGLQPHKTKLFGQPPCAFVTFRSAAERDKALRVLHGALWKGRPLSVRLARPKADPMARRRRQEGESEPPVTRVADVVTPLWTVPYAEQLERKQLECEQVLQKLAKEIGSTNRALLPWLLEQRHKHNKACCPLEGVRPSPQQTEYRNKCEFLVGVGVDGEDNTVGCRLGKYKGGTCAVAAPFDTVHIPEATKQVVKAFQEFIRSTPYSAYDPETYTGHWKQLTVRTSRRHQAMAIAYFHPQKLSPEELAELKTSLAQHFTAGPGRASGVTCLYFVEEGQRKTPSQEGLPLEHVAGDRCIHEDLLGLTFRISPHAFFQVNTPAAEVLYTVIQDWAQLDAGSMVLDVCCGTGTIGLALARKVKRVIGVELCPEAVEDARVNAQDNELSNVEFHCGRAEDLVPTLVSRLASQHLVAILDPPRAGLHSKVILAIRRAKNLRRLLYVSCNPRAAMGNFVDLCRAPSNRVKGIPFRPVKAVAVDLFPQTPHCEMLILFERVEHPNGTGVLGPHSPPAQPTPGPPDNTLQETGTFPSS
Sequence of UniProt P61960 (P61960 whole entry, looked up): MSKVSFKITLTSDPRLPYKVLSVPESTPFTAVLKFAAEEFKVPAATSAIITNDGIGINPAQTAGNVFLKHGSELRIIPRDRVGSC
Sequence of UniProt Q9BZI7 (Q9BZI7 whole entry, looked up): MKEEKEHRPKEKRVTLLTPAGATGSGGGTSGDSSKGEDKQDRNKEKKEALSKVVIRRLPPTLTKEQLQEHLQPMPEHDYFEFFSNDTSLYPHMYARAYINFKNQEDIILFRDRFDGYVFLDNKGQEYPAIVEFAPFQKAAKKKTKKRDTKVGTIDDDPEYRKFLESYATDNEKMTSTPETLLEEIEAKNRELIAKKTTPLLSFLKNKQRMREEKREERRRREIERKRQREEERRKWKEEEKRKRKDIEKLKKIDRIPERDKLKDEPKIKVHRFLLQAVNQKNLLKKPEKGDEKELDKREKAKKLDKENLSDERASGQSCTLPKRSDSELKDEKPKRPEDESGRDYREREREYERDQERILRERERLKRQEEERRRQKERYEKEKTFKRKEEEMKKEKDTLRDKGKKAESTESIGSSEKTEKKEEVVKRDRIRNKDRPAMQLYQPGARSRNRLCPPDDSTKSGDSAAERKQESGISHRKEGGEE
Sequence of UniProt Q8N4H5 (Q8N4H5 whole entry, looked up): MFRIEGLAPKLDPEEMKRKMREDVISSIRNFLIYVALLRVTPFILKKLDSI
Sequence of UniProt Q9NQW7 (Q9NQW7 whole entry, looked up): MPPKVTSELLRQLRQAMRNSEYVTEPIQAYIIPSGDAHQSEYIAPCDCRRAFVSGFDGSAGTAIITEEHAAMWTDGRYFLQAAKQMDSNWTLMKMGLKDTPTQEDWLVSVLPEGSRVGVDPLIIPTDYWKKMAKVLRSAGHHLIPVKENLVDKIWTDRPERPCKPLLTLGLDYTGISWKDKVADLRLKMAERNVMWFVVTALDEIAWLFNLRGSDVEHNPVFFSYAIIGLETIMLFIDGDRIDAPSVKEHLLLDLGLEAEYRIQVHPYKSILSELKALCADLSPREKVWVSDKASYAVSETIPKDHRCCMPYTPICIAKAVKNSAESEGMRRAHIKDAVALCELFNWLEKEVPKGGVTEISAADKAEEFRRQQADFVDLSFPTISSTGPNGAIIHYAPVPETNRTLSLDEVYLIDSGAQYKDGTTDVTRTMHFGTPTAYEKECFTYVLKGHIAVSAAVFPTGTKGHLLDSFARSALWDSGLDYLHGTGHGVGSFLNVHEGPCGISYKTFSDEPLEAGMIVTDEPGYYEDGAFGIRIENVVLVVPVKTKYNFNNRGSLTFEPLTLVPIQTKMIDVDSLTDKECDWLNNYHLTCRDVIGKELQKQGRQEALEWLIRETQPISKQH
Sequence of UniProt Q9UEU0 (Q9UEU0 whole entry, looked up): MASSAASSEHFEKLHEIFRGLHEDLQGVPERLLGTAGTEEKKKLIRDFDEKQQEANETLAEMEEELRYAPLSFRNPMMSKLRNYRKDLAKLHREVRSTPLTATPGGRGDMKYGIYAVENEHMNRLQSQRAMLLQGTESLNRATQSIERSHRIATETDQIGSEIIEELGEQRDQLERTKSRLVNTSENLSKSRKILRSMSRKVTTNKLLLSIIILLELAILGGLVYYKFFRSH

Target	log2 fold change [1]	log2 fold change [2]	log2 fold change [3]	log2 fold change [4]	log2 fold change [5]	log2 fold change [6]	log2 fold change [7]	log2 fold change [8]	log2 fold change [9]	log2 fold change [10]
UFM1 (UniProt P61960)	0.026	0.072	0.093	0.064	-0.015	-0.002	0.12	0.172	-0.297	0.088
WDR7 (UniProt Q9Y4E6)	0.06	0.074	0.065	-0.049	0.092	-0.001	0.099	0.028	-0.009	-0.02
UPF3B (UniProt Q9BZI7)	-0.108	-0.149	-0.703 (active)	0.088	-0.053	-0.072	-0.019	-0.016	0.117	-0.097
VARS2, A0A0G2JL52	0.012	0.006	-0.002	0	0.046	-0.006	0.026	0.003	0.006	-0.01
TMEM214 (UniProt Q6NUQ4)	-0.068	0.016	-0.019	0.001	0.015	0.017	-0.044	-0.025	0.009	-0.088
WASH2P (UniProt Q6VEQ5)	0.005	-0.02	-0.084	0.003	0.041	0.038	0.014	0.011	0.117	0.013
VPS37A (UniProt Q8NEZ2)	0.127	0.113	-0.042	-0.097	-0.054	0.059	0.098	0.044	0.036	0.008
UBE3D (UniProt Q7Z6J8)	-0.014	-0.018	0.033	0.022	0.003	-0.076	0.013	-0.006	-0.114	0.079
UBA52 (UniProt P62987)	-0.113	-0.266	-0.659	0.093	-0.311	-0.024	-0.029	-0.082	0.165	-0.04
TRAPPC11 (UniProt Q7Z392)	0.044	0.136	-0.027	0.017	0.105	0.059	0.027	0.062	-0.019	-0.001
UBC (UniProt P0CG48)	-0.007	-0.021	-0.004	0.011	0.024	-0.044	-0.054	0.009	0.043	-0.041
XPNPEP1 isoform 3 (UniProt Q9NQW7)	-0.005	-0.069	0.067	0.022	0.076	-0.003	0.048	0.04	0	0.033
UBE2S (UniProt Q16763)	0.01	0.064	-0.025	-0.021	0.052	0.014	-0.008	0.014	-0.02	0.029
TRMT2A (UniProt Q8IZ69)	0	0.069	-0.124	0.07	-0.016	-0.009	-0.026	-0.09	0.031	-0.011
TNFRSF10A (UniProt O00220)	-0.01	-0.05	-0.023	-0.014	0.049	-0.012	-0.026	0.018	-0.039	-0.049
UBE2E3 (UniProt Q969T4)	0.063	0.112	0.152	-0.034	0.083	0.009	0.014	0.045	-0.028	-0.019
UCHL5 isoform 3 (UniProt Q9Y5K5)	0.047	0.106	0.415	-0.124	-0.036	0.125	-0.11	0.102	0.207	-0.103
VPS13B (UniProt Q7Z7G8)	0.032	0.024	0.028	0.009	0.048	-0.025	0.032	-0.017	-0.052	0.058
VTI1B (UniProt Q9UEU0)	0.011	-0.008	-0.023	-0.02	0	0.03	-0.055	-0.036	0.022	0.046
TOMM5 isoform 2 (UniProt Q8N4H5)	-0.115	0.063	0.378 (active)	0.134	0	0.052	-0.123	-0.003	-0.038	-0.047
TUBAL3 (UniProt A6NHL2)	0.092	0.096	0.099	0.018	0.048	0.004	0.031	-0.034	-0.046	0.145
TSEN2 (UniProt Q8NCE0)	0.08	-0.001	-0.016	0.029	0.041	0.098	0.023	0.023	-0.04	0.061
UHRF1BP1L (UniProt A0JNW5)	-0.024	0.017	0.016	0.027	0.042	0.01	-0.009	0.025	-0.007	0.061
XPNPEP3 (UniProt Q9NQH7)	0.019	-0.275 (active)	0.017	0.06	0.067	0.026	-0.005	0	0.005	0.083
TSFM (UniProt P43897)	0.037	-0.004	0.302	-0.206	0.189	0.044	0.11	-0.069	-0.016	0.095
VPS51 (UniProt Q9UID3)	-0.003	0.123	-0.02	-0.01	-0.002	0.035	-0.014	-0.016	-0.029	-0.02
TXNRD1 (UniProt Q16881)	0.021	0.049	0.057	-0.006	0.009	0.074	0.027	0.019	0.005	0.046
TMEM63B (UniProt Q5T3F8)	-0.037	0.063	-0.024	-0.009	-0.066	0.012	-0.076	-0.033	0.011	0.065
VPS41 (UniProt P49754)	-0.022	0.076	-0.049	-0.018	0.086	0.056	0.004	0.031	0.043	-0.058
TMEM70 (UniProt Q9BUB7)	-0.286	0.03	0.023	0.257	0.008	-0.09	-0.063	-0.039	-0.007	0.053
